This note sets out measurements from article PMC12820563, “FoxP3 forms a head-to-head dimer in vivo and stabilizes its multimerization on adjacent microsatellites”.

The full ranking holds about 16,000 sequences; the median of “rpm ratio (pull-down/input)” is about 0.94, and the highest 2% start at about 1.7. This excerpt belongs to a sample that is enriched for the highest values.

For this assay, the target named is T1, MBP-FoxP1dN (Mus musculus, UniProt P58462 326-579).
T1 sequence: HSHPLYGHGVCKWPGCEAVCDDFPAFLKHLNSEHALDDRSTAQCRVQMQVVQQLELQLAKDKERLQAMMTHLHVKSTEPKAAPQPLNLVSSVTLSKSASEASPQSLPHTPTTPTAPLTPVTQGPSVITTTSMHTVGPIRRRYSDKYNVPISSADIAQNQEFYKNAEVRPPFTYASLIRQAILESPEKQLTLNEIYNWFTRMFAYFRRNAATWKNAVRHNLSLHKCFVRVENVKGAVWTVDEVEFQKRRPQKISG
The assay is described as follows: PD-seq (MBP pull-down with sequencing); 20 mM Tris-HCl pH 7.5, 100 mM NaCl, 1.5 mM MgCl2, 0.4 uM protein, 0.1 uM dsDNA library, 30 min, room temperature, amylose pull-down; high values mean tight binding. The settings on record: protein: recombinant; tags: His6-MBP; chain copies: 2; dsDNA, one strand shown. The gist of the method: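 A degenerate double-stranded DNA library, filled in with Klenow, was added at 0.1 µM to 0.4 µM His6-MBP-tagged mouse FoxP3 or FoxP1 fragment lacking the N-terminus, expressed in E. coli. Incubation lasted 30 min at room temperature in Tris pH 7.5 buffer with NaCl and MgCl2, after which complexes were collected on amylose resin, washed three times, digested with proteinase K to free the DNA, barcoded by PCR and sequenced by Illumina. Binding is the pooled-replicate reads-per-million enrichment of pull-down over input.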
With “GATGATTGTTCTCCCAGCTGATGAATTTAGTTTTTCGAGTAAACAAATTTTCCTAATCTTTCTGTTCAAGCGCCATCTAC”, the binding signal was 1.19 RPM ratio (pull-down/input).
In the case of “GATGATTGTTCTCCCAGCTGATGAATTGACCTCCTCGAGTAAACAAATTTTCCTAATCTTTCTGTTCAAGCGCCATCTAC”, the binding signal is 0.877 RPM ratio (pull-down/input).
Next, “GATGATTGTTCTCCCAGCTGATGAATTCAAGATATCGAGTAAACAAATTTTCCTAATCTTTCTGTTCAAGCGCCATCTAC”: 0.908 RPM ratio (pull-down/input); “GATGATTGTTCTCCCAGCTGATGAATTCGACATATCGAGTAAACAAATTTTCCTAATCTTTCTGTTCAAGCGCCATCTAC”: 0.996 RPM ratio (pull-down/input); “GATGATTGTTCTCCCAGCTGATGAATTGATGATATCGAGTAAACAAATTTTCCTAATCTTTCTGTTCAAGCGCCATCTAC”: 1.21 RPM ratio (pull-down/input).
Take “GATGATTGTTCTCCCAGCTGATGAATTGTTTGCGTCGAGTAAACAAATTTTCCTAATCTTTCTGTTCAAGCGCCATCTAC”: the binding signal was 2.27 RPM ratio (pull-down/input).
Turning to “GATGATTGTTCTCCCAGCTGATGAATTTTAGTTTTCGAGTAAACAAATTTTCCTAATCTTTCTGTTCAAGCGCCATCTAC”, the binding signal was 1.4 RPM ratio (pull-down/input).
With “GATGATTGTTCTCCCAGCTGATGAATTGTATCTGTCGAGTAAACAAATTTTCCTAATCTTTCTGTTCAAGCGCCATCTAC”, the binding signal was 1.08 RPM ratio (pull-down/input).
With “GATGATTGTTCTCCCAGCTGATGAATTATTTGATTCGAGTAAACAAATTTTCCTAATCTTTCTGTTCAAGCGCCATCTAC”, the binding signal is 1.05 RPM ratio (pull-down/input).
As to “GATGATTGTTCTCCCAGCTGATGAATTGTCACAGTCGAGTAAACAAATTTTCCTAATCTTTCTGTTCAAGCGCCATCTAC”, the binding signal was 1.08 RPM ratio (pull-down/input).
To “GATGATTGTTCTCCCAGCTGATGAATTTTCTTATTCGAGTAAACAAATTTTCCTAATCTTTCTGTTCAAGCGCCATCTAC” belongs 0.953 RPM ratio (pull-down/input); to “GATGATTGTTCTCCCAGCTGATGAATTTTATTGGTCGAGTAAACAAATTTTCCTAATCTTTCTGTTCAAGCGCCATCTAC”, 1.74 RPM ratio (pull-down/input); to “GATGATTGTTCTCCCAGCTGATGAATTGTTATGTTCGAGTAAACAAATTTTCCTAATCTTTCTGTTCAAGCGCCATCTAC”, 2.01 RPM ratio (pull-down/input).
To “GATGATTGTTCTCCCAGCTGATGAATTTTACGTATCGAGTAAACAAATTTTCCTAATCTTTCTGTTCAAGCGCCATCTAC” belongs 0.962 RPM ratio (pull-down/input).
“GATGATTGTTCTCCCAGCTGATGAATTATTTTACTCGAGTAAACAAATTTTCCTAATCTTTCTGTTCAAGCGCCATCTAC”: the binding signal was 1.2 RPM ratio (pull-down/input).
Next, “GATGATTGTTCTCCCAGCTGATGAATTTGTGTGATCGAGTAAACAAATTTTCCTAATCTTTCTGTTCAAGCGCCATCTAC”: 1.3 RPM ratio (pull-down/input).
For the sequence “GATGATTGTTCTCCCAGCTGATGAATTTGCCACCTCGAGTAAACAAATTTTCCTAATCTTTCTGTTCAAGCGCCATCTAC”, the binding signal was 0.982 RPM ratio (pull-down/input).
Regarding “GATGATTGTTCTCCCAGCTGATGAATTGGTTGGTTCGAGTAAACAAATTTTCCTAATCTTTCTGTTCAAGCGCCATCTAC”, the binding signal is 1 RPM ratio (pull-down/input).
As to “GATGATTGTTCTCCCAGCTGATGAATTCAAACAATCGAGTAAACAAATTTTCCTAATCTTTCTGTTCAAGCGCCATCTAC”, the binding signal is 1.81 RPM ratio (pull-down/input).
As to “GATGATTGTTCTCCCAGCTGATGAATTACTACCATCGAGTAAACAAATTTTCCTAATCTTTCTGTTCAAGCGCCATCTAC”, the binding signal is 1.13 RPM ratio (pull-down/input).
As for “GATGATTGTTCTCCCAGCTGATGAATTCTCATATTCGAGTAAACAAATTTTCCTAATCTTTCTGTTCAAGCGCCATCTAC”, the binding signal was 0.94 RPM ratio (pull-down/input).
In the case of “GATGATTGTTCTCCCAGCTGATGAATTTAGGTACTCGAGTAAACAAATTTTCCTAATCTTTCTGTTCAAGCGCCATCTAC”, the binding signal was 0.947 RPM ratio (pull-down/input).
With “GATGATTGTTCTCCCAGCTGATGAATTTGACACATCGAGTAAACAAATTTTCCTAATCTTTCTGTTCAAGCGCCATCTAC”, the binding signal was 0.966 RPM ratio (pull-down/input).
As to “GATGATTGTTCTCCCAGCTGATGAATTAAAGGTTTCGAGTAAACAAATTTTCCTAATCTTTCTGTTCAAGCGCCATCTAC”, the binding signal was 0.867 RPM ratio (pull-down/input).
To “GATGATTGTTCTCCCAGCTGATGAATTCCTAGGTTCGAGTAAACAAATTTTCCTAATCTTTCTGTTCAAGCGCCATCTAC” belongs 0.762 RPM ratio (pull-down/input); to “GATGATTGTTCTCCCAGCTGATGAATTAGACATATCGAGTAAACAAATTTTCCTAATCTTTCTGTTCAAGCGCCATCTAC”, 1.06 RPM ratio (pull-down/input).
For “GATGATTGTTCTCCCAGCTGATGAATTAACGAGTTCGAGTAAACAAATTTTCCTAATCTTTCTGTTCAAGCGCCATCTAC”, the binding signal was 0.92 RPM ratio (pull-down/input).
With “GATGATTGTTCTCCCAGCTGATGAATTTGCTCGATCGAGTAAACAAATTTTCCTAATCTTTCTGTTCAAGCGCCATCTAC”, the binding signal was 0.994 RPM ratio (pull-down/input).
For “GATGATTGTTCTCCCAGCTGATGAATTATATGTATCGAGTAAACAAATTTTCCTAATCTTTCTGTTCAAGCGCCATCTAC”, the binding signal was 1.41 RPM ratio (pull-down/input).
Next, “GATGATTGTTCTCCCAGCTGATGAATTAAATGTTTCGAGTAAACAAATTTTCCTAATCTTTCTGTTCAAGCGCCATCTAC”: 1.3 RPM ratio (pull-down/input); “GATGATTGTTCTCCCAGCTGATGAATTGGGTATCTCGAGTAAACAAATTTTCCTAATCTTTCTGTTCAAGCGCCATCTAC”: 0.935 RPM ratio (pull-down/input).
